# Sampled rows, rich in hits. Any-hit rate of the full collection: about 0.92%.
# AGP1 TOR yeast: modulators of AGP1-GFP expression in yeast TOR pathway, primary screen, cell-based, multiplex flow cytometry, S. cerevisiae, MLPCN library; 3 h; GFP as percent of DMSO wells; GFP response vs DMSO, % at 10 µM; actives 0.02% (n = 320,000); AID 2066, 2009;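 active = GFP response relative to DMSO above a set limit, near screen average plus 3 SD, cut at about 150% in these data; inconclusive = fewer than 70 cells counted for the yeast strain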;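 also: median GFP channel fluorescence of the gated AGP1 strain per well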
# MEP2-GFP yeast: modulators of MEP2-GFP levels in yeast, primary screen, S. cerevisiae, multiplex flow cytometry, MLPCN library. GFP response vs DMSO, % at 10 µM. S. cerevisiae MEP2-GFP strain, 3 h; 100% = DMSO control level. actives 0.51% (n = 330,000);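 active = GFP response versus DMSO above a set limit, roughly screen mean plus 3 SD, cut at about 180% in these data; inconclusive = fewer than 70 cells counted for a yeast strain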;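 also: median GFP fluorescence of the barcode-gated MEP2-GFP cells per well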
# LAP4-GFP MLPCN: modulators of LAP4-GFP expression in yeast, primary screen, S. cerevisiae, multiplex flow cytometry, MLPCN library | 3 h; median GFP as percent of DMSO wells | GFP response vs DMSO, % at 10 µM | actives 0.34% (n = 320,000) | AID 2023, 2009;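 active = GFP response vs DMSO above a set limit, about the screen mean plus 3 SD, cut at about 150% in these data; inconclusive = under 70 cell events counted for the yeast strain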
# CIT2 TOR yeast: modulators of CIT2-GFP expression in yeast, primary screen, S. cerevisiae, GFP fusion, multiplex flow cytometry, MLPCN library; S. cerevisiae CIT2-GFP strain, 3 h; 100 means same as DMSO wells; GFP response vs DMSO, % at 10 µM; actives 0.065% (n = 320,000); AID 2029, 2009;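 active = GFP response relative to DMSO above a set limit, near the screen mean plus 3 SD, cut at about 150% in these data; inconclusive = Fewer than 70 cells measured for a yeast strain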;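 also: ratio of well median GFP fluorescence to mean of DMSO wells on the plate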
# RPL19A TOR yeast: RPL19A-GFP expression modulators in yeast, primary screen, cell-based, S. cerevisiae, multiplex flow cytometry, MLPCN; S. cerevisiae RPL19A-GFP strain, 3 h; hits give low values; percent response vs DMSO, % at 10 µM; actives 0.3% (n = 330,000); AID 2025, 2009;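 active = percent response vs DMSO below 50%; inconclusive = fewer than 70 events counted for the yeast strain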;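 also: median channel GFP fluorescence of the barcoded RPL19A-GFP strain; lower means less RPL19A-GFP as with rapamycin TOR inhibition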
# Numbers stand for hits; - = inactive; ? = inconclusive; . = not tested or not shown; + = active, no number; [ ] = dose if it differs, or a comment.
SMILES,AGP1 TOR yeast,MEP2-GFP yeast,LAP4-GFP MLPCN,CIT2 TOR yeast,RPL19A TOR yeast
Cc1ccccc1N1C(=O)c2sc3nc4c(c(=O)n3c2C1=O)CCC4,-,-,161.3,-,-
O=C(CCN1C(=O)S/C(=C/c2ccccc2)C1=O)Nc1ccc(O)c(C(=O)O)c1,?,-,-,?,17[may fluoresce violet]
COc1ccc(CNC(=O)CCc2c(C)nc3ncnn3c2C)cc1,?,377[may fluoresce violet],-,?,17[may fluoresce violet]
NC(=O)C1CCN(c2cc(N3CCOCC3)ccc2[N+](=O)[O-])CC1,-,-,-,-,-
CN1CCSc2ccc(C(=O)Nc3cccc(F)c3)cc21,-,-,153,-,-
N=c1oc2cc(O)ccc2cc1C(=O)Nc1ccc(Cl)cc1,?,227[may fluoresce violet],-,?,38[may fluoresce violet]
COc1ccc([C@H]2CC(=O)C=C(c3cc4ccccc4s3)C2)cc1,-,-,-,-,-
Cc1onc(-c2ccccc2)c1C(=O)N/N=C/c1c(F)cccc1Cl,-,-,-,-,-
CCOc1cc2c(C#N)c(N3CCOCC3)nc(N)c2c(N)n1,.,-,-,-,-
CC(=O)OCC1=C(C(=O)O)N2C(=O)[C@@H](NC(=O)Cc3cccs3)[C@H]2SC1,?,329[may fluoresce violet],-,?,16[may fluoresce violet]
CCOC(=O)C1CCN(C(=O)c2cc3c(=O)n4cccc(C)c4nc3s2)CC1,?,200[may fluoresce violet],-,?,-
O=c1c2ccccc2ncn1-c1ccc([N+](=O)[O-])cc1Cl,-,-,-,-,-
CC1(C)C(N(O)C(=O)Nc2ccc(Cl)cc2)N(c2ccc(Cl)cc2)C(=O)N1CC(=O)NN (stereo unspecified),-,269.4[may fluoresce violet],-,?,-
CCOC(=O)C1CCCCN1S(=O)(=O)c1ccc2c(c1)CC(C)N2C(=O)C1CCC1 (stereo unspecified),-,-,-,-,-
COc1cccc(OCC(=O)N2CCCc3ccccc32)c1,-,222.5,-,-,-
COc1ccc(C2=NN(c3ccccc3)C(c3ccc(OC)c(OC)c3)C2)cc1 (stereo unspecified),-,182.9[may fluoresce violet],-,?,-
Cc1ccc(C(=O)NCCSc2ccccc2)cc1S(=O)(=O)Nc1ccccc1,-,-,-,-,.
Cc1onc(-c2c(Cl)cccc2Cl)c1NC(=O)NNc1ccccc1,-,-,-,-,-
O=C(O)c1ccc(Nc2ccc3nonc3c2[N+](=O)[O-])cc1,?,210[may fluoresce violet],-,?,49[may fluoresce violet]
Cc1c(C)c2ccc(OCC(=O)Nc3cccnc3)cc2oc1=O,?,182[may fluoresce violet],-,?,15[may fluoresce violet]
Cc1cccc(N(C(=O)Cc2cccs2)C(C(=O)NC2CCCC2)c2ccncc2)c1 (stereo unspecified),?,438[may fluoresce violet],-,?,-
CCCc1cc(N2CCOCC2)n2nc(C)c(-c3ccccc3)c2n1,-,-,-,-,-
CC(C)(C)c1ccc(C(=O)OCc2c(-c3ccccc3)ncc3ccccc23)cc1,-,-,-,-,-
O=C(OC(c1ccc(NS(=O)(=O)c2ccccc2)cc1)(C(F)(F)F)C(F)(F)F)c1ccccc1,-,193.8,-,-,-
Cc1ccnc2nc(C(=O)Nc3nnc(CC(C)C)s3)nn12,-,-,-,-,-
SMILES,AGP1 TOR yeast,MEP2-GFP yeast,LAP4-GFP MLPCN,CIT2 TOR yeast,RPL19A TOR yeast
Cc1nc2sccn2c(=O)c1S(=O)(=O)Nc1ccc(N2CCN(C)CC2)cc1,-,-,-,-,-
COc1ccc(NC(=O)CC(=O)Nc2ccc(OC)cc2OC)c(OC)c1,-,-,-,-,-
COc1ccc(Cl)cc1N(CC(=O)N1CCCC1)S(=O)(=O)c1ccc(C)cc1,?,216.3[may fluoresce violet],-,?,47.0[may fluoresce violet]
Cc1ccc(NC(=O)c2cc3ccccc3oc2=N)cc1,-,-,-,-,-
N#CC(C(=O)NCc1ccccc1)c1nc2ccccc2nc1N1CCCC1 (stereo unspecified),-,218,-,-,-
CCOc1ccc(N/C(=N/c2nc(C)cc(C)n2)NC(C)=O)cc1,-,-,-,-,-
O=S(=O)(/N=C(\c1ccccc1)N1CCOCC1)c1ccc(Cl)cc1,-,-,-,-,-
Cc1ccc(Cn2c(=N)c(C(=O)NCC3CCCO3)cc3c(=O)n4ccccc4nc32)cc1 (stereo unspecified),-,-,-,-,-
COc1ccc(C2CC(c3cccs3)=NN2c2ccc(C=O)cc2)cc1 (stereo unspecified),?,-,-,?,22.6[may fluoresce violet]
Oc1c(C(Nc2cccc(C(F)(F)F)c2)c2cccnc2)ccc2cccnc12 (stereo unspecified),-,-,-,-,-
Cc1cc(-c2ccc(N=Nc3c(S(=O)(=O)O)cc4cc(S(=O)(=O)O)cc(N)c4c3O)c(C)c2)ccc1N=Nc1c(S(=O)(=O)O)cc2cc(S(=O)(=O)O)cc(N)c2c1O,-,-,400.2[may fluoresce red],-,?
CC(=O)Nc1ccc(S(=O)(=O)NC(CC(=O)NCCC2=CCCCC2)C(C)C)cc1 (stereo unspecified),151.6,210.7,281.9,-,-
CC(=O)N1CCc2c(sc(NC(=O)c3cccc(N4C(=O)CCC4=O)c3)c2C(N)=O)C1,-,-,-,-,-
Clc1ccc(-n2nnnc2Sc2ncnc3sccc23)cc1,-,-,151.4,-,-
CCc1c(O)nc(SCC(=O)NCc2ccco2)[nH]c1=O,-,677.5[may fluoresce violet],203.8[may fluoresce violet],?,39.3[may fluoresce violet]
COc1ccc(C(=O)OCC(=O)NC2CCCC2)c(OC)c1,-,-,-,-,-
O=C1OC(c2ccccc2)c2ccccc21 (stereo unspecified),-,-,-,-,-
CC(C)N1CCc2c(sc(NC(=S)NC(=O)c3ccccc3)c2C#N)C1,-,-,-,-,-

# Source: PubChem (NMMLSC)
